Experimental findings from PubChem BioAssay (NCI) are described below.

SMILES strings stand for the structures. This is part of a sample that, as a whole, favours compounds with a hit. Of some 83,000 tested, about 20% had one in any assay.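 Percent growth is the endpoint: 0 to 100 indicates growth inhibition (40 means 60% inhibition), 0 means no net growth, and negative values indicate cell death.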 Values without a mark were called inactive. Activity calls are given as the source filed them. The calls were made as follows: active = growth percent below 10; inactive = the rest.

The experiment has as its system MDA-MB-468 breast. The experiment in a line: NCI-60 one-dose screen, 48 h (100 = growth as untreated, 0 = no growth, -100 = all killed). The settings on record: 10 µM unless noted.
`O=C(Cn1cc(CN2C(=O)c3ccccc3S2(=O)=O)nn1)Nc1ccc([N+](=O)[O-])cc1Cl`: the growth was 103%. Turning to `C/C(CC1(O)C(=O)Nc2ccccc21)=N\O` (stereo not given), the growth was 92%. On to `COc1ccc(C(=O)N/N=C/c2ccc(O)cc2O)cc1Nc1ccnc(C(F)(F)F)c1`, for which the growth is 29.2%.

Consider `COc1ccc(NC(=O)CSc2nc3ccc(Cl)cc3c(=O)n2-c2ccccc2C(F)(F)F)c(OC)c1OC`, for which the growth was 79.6%. In the case of `CC(C)(C)NCCC(O)c1cc2c(Cl)cc(Cl)cc2c2cc(C(F)(F)F)ccc12` (stereo not given), the growth was -85.7% (active). Regarding `COc1cccc(OC)c1-c1nnn(C)c1C(=S)N1CCN(c2ccc([N+](=O)[O-])cc2Cl)CC1`, the growth was 89%. Regarding `Cc1[nH]c(C(=O)Nc2ccc(C(=O)N3CCNCC3)cc2OC(C)C)c(Cl)c1Cl`, the growth was 64.8%. As for `COc1ccc2c(c1)O/C(=C\c1ncc([N+](=O)[O-])n1C)C2=O`, the growth was -7.9% (active).

Consider `O=C(CCCCCCN1CC(=O)N2[C@@H](c3cccs3)c3[nH]c4ccccc4c3C[C@H]2C1=O)NO`, for which the growth is 41.6%. Under `O=C(Nc1ccc(Cl)c(C(F)(F)F)c1)c1ccc(Nc2ccc(Cl)nn2)cc1` stands 41.3%; under `COc1cc(/C=C/C(=O)/C=C/c2ccc(-n3ccnc3C)cc2)ccc1O`, 24.4%; under `CCCCCC(=O)OCc1ccc(Cl)c(Cl)c1`, 123%. To `C#C[C@@]1(O)[C@@H](CO)O[C@@H](n2cnc3c(-c4ccccc4)ncnc32)[C@@H]1O` belongs 111%; to `COC(=O)c1ccc(NC2=C(Cl)C(=O)c3nc(C)ccc3C2=O)cc1`, 56%. In the case of `COc1cc2cc(Oc3ccc(NC(=O)Nc4ccc(F)c(C(F)(F)F)c4)cc3)c(C)nc2cc1OCCN1CCOCC1`, the growth was -15.6% (active). `CC(=O)c1cccs1`: the growth is 105%.

On to `S=C(Nc1ccc(Cl)cc1)c1ccccn1`, for which the growth is 98.9%. For the molecule `CCN(CC)CCCNCc1cc(-c2ccccc2)nc2ccccc12`, the growth is 91.5%. For `O=C(COc1ccc(/C=C2\Cc3ccc(Cl)cc3C2=O)cc1)Nc1nccs1`, the growth is 98.8%. Consider `COC(=O)c1cc(-c2cccs2)c(C#N)c(N)c1C#N`, for which the growth was 80.8%. For `N/C(=N/N=C/c1ccccc1)N/N=C\c1ccccc1`, the growth is -15.7% (active).

As for `CCCCCCCCCCCC[N+]1(CCCCCCCCCCCC)CCCC(C)C1` (stereo not given), the growth is -89.7% (active). Consider `Cc1ccc(CNS(=O)(=O)/N=C2\NC(=O)NC2=C(Cl)Cl)cc1`, for which the growth was 1.67% (active). Under `O=[N+]([O-])C1=C(c2ccccc2)SC=C(c2ccccc2)S1` stands 72.7%; under `CNC(=O)c1ccccc1Sc1ccc2c(/C=C/c3ccccn3)n[nH]c2c1`, 28%. Under `CC(C)=CCC[C@](C)(O)[C@H]1CC[C@]2(C)[C@@H]1CC[C@@H]1[C@@]3(C)Cc4nccnc4C(C)(C)[C@@H]3CC[C@]12C` stands 69.4%; under `O=C(Nc1ncccc1OCc1ccccc1)NC1CCCCCC1`, 75.5%; under `Cc1ccc(S(=O)(=O)N2C/C(=C\c3cc(F)cc(F)c3)C(=O)/C(=C/c3cc(F)cc(F)c3)C2)cc1`, -43.3% (active). On to `CC(C)(C)c1ccc(C(=O)Nc2sc3c(c2C(N)=O)CC/C(=N\O)C3)cc1`, for which the growth is 2.17% (active).

As for `OCCN1CCOCC1`, the growth is 117%.

Consider `COc1cccc2c1[C@H](OC)[C@]13O[C@@]1(C2=O)[C@H](O)[C@H](C)[C@@](O)(C(=O)[C@@H]1O[C@H]1C)[C@@H]3O`, for which the growth is -40.5% (active). As to `c1cc(-c2nc3ccc4[nH]ncc4c3c3c2CCCC3)[nH]n1`, the growth is 43.6%.

In the case of `CCCCOC(=O)c1c(C)[nH]c(/C=C2\N=C(c3ccc[nH]3)C=C2OC)c1C`, the growth is -58.2% (active).

Consider `COc1cccc(Nc2ncnn3ccc(CN4CC[C@@H](N)[C@H](O)C4)c23)c1`, for which the growth is -42.4% (active). To `Cc1c(Cl)cccc1NS(=O)(=O)c1ccccc1` belongs 93.2%; to `COc1ccc(OC)c(Nc2nnc(-c3cc(OC)c(OC)c(OC)c3)o2)c1`, 92%. To `CCc1ccc(-c2ccc(COc3ccc(CC4SC(=O)NC4=O)cc3)cc2)cc1` (stereo not given) belongs 35.3%. To `CCCCCCCCCCCC(=O)OC(C)C(=O)Nc1ccccc1` (stereo not given) belongs 111%; to `CCOC(=O)c1nn(-c2ccc(S(N)(=O)=O)cc2)c2nc(C)cc(=O)n12`, 99%. For the molecule `CC1(C)N=C(N)N=C(N)N1c1ccc(F)c(C(F)(F)F)c1`, the growth is 65.1%.
